Source: PubChem BioAssay AID1259325 (C. David Weaver Laboratory, Vanderbilt University, 2017)
About 30 (0.05%) of roughly 63,000 compounds were called active. The rule behind the calls is not given here. These entries were drawn from the full list.

Target: G protein-activated inward rectifier potassium channel 2 (Homo sapiens) (UniProt P48051)
Assay: opens human GIRK2 potassium channels (AID 1259325)
Details: HEK293-GIRK2 thallium flux, Thallos fluorescence, MPD

G protein-activated inward rectifier potassium channel 2 (Homo sapiens), sequence (P48051 whole entry, looked up): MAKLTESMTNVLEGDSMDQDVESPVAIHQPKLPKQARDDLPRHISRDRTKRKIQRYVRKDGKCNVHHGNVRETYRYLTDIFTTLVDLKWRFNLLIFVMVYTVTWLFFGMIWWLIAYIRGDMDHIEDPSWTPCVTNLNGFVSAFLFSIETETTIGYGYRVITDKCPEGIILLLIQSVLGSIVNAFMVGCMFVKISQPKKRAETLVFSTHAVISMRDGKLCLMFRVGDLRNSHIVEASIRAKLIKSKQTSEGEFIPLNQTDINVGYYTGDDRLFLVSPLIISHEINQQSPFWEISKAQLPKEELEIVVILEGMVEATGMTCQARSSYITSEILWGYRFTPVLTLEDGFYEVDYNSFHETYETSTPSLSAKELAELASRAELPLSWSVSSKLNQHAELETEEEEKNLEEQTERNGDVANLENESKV

Structure (SMILES)	outcome
Cc1cc(NC(=O)c2ccc([N+](=O)[O-])o2)n(-c2nc3c(F)cccc3s2)n1	inactive
O=C(Cc1csc(Nc2ccc(OC(F)(F)F)cc2)n1)NCc1ccncc1	inactive
COC(=O)c1ccccc1NS(=O)(=O)c1ccc(N2C(=O)CCC2=O)cc1	inactive
Cc1cc(C(=O)Nc2nc3c(C)ccc(Cl)c3s2)on1	inactive
COc1ccc(CC(=O)NC2CC(O)C(CO)C2)cc1OC (centres undefined)	inactive
Cc1cc(C)c(C)c(S(=O)(=O)N2CCC(S(C)(=O)=O)C2)c1C (centres undefined)	inactive
O=C(OC1CN(c2nc3c(Cl)cccc3s2)C1)c1ccc(=O)[nH]n1	inactive
O=C(c1ccc(OC(F)(F)F)cc1)N1CCC(CSC2=NCCS2)CC1	inactive
COc1ccc(-c2csc(Cc3nc(-c4ccc(C(F)(F)F)cc4)no3)n2)cc1OC	inactive
COc1cc(C2c3c(oc4ccc(C)cc4c3=O)C(=O)N2CCO)cc(OC)c1OC (centres undefined)	inactive
Cc1oc2cc(OC(=O)N3CCOCC3)ccc2c(=O)c1-c1ccc(Br)cc1	inactive
O=C(CSc1nc2ccccc2o1)N1CCN(c2cc(N3CCCCC3)ncn2)CC1	inactive
O=C(Nn1cnc2c(cnn2-c2ccccc2)c1=O)c1ccc(Cl)cc1Cl	inactive
O=C1/C(=C/c2cc(Br)cc3c2OCOC3)Oc2cc(OC(=O)N3CCOCC3)ccc21	inactive
Cc1ccc(Nc2c(C(=O)N3CCOCC3)cnc3ccccc23)cc1C	inactive
COc1ccc(NC(=O)CCc2csc(NC(=O)c3ccc[nH]c3=O)n2)cc1Cl	inactive
COCCCn1c(C(=O)Nc2cccc(C)c2C)cc2c(=O)n(C)c(=O)n(C)c21	inactive
COc1ccc(C2C(C(=O)Nc3ccccc3)=C(C)Nc3nc(C)nn32)cc1OC (centres undefined)	inactive
COc1ccccc1OCC#CCNC(=O)CSc1nc2ccccc2s1	inactive
CCOc1ccccc1C(=O)Nc1ccc(C)c(N2CCCC2=O)c1	inactive
COC(=O)c1ccc(S(=O)(=O)NCCC(O)c2cc(C)oc2C)cc1 (centres undefined)	inactive
Cc1nnsc1C(=O)NCC1CCN(C(=O)c2ccoc2)CC1	inactive

Structure (SMILES)	outcome
CCC1CCCCN1C(=O)c1cnc2nc(C)ccc2c1Nc1ccc(S(C)(=O)=O)cc1 (centres undefined)	inactive
COc1ccc(NC(=O)c2cn(Cc3ccc(NC(=O)c4ccccc4F)cc3)cn2)cc1	inactive
CS(=O)(=O)N1CCc2nc(NC(=O)/C=C/c3ccccc3Cl)sc2C1	inactive
C=C1C(=O)O[C@H](CCCCCCCC)C1C(=O)O (some centres undefined)	inactive
COc1cc(CN2CC(c3nc4ccc(C)cc4[nH]3)C2)cc(OC)c1	inactive
COc1ccc(C(O)=C2C(=O)C(=O)N(c3cc(C)on3)C2c2ccc(C)cc2)cc1OC (centres undefined)	inactive
COc1cc(OC)cc(C(=O)Nc2ccc(Cl)c3ncsc23)c1	inactive
Cc1ccc(=O)n(CC(=O)N2CCC(Cc3ccccc3)CC2)n1	inactive
O=S(=O)(c1cccc(Cl)c1Cl)N1CCN(c2ccc(-c3ccccc3)nn2)CC1	inactive
O=C(C1CCN(c2ccc(-c3ccccc3)nn2)CC1)N1CCN(Cc2ccccc2)CC1	inactive
COc1ccc(N2CCN(CCCn3c(C)cn4c5c(=O)[nH]c(=O)n(C)c5nc34)CC2)cc1	inactive
O=C(O)CCC/C=C\C[C@@H]1[C@@H](/C=C/C(=O)COc2cccc(C(F)(F)F)c2)[C@H](O)C[C@@H]1O	inactive
O=C(c1cc(-c2ccco2)[nH]n1)N1CC(c2nc(-c3ccc[nH]c3=O)no2)C1	inactive
COc1ccc(OCc2noc(CNC(=O)/C=C/c3cccs3)n2)cc1	inactive
COc1ccc(OCc2noc(CNC(=O)c3ccc4nsnc4c3)n2)cc1	inactive
CC1CCC(NC(=O)C2CCN(c3nc4c(-c5ccccc5F)csc4c(=O)[nH]3)CC2)CC1 (centres undefined)	inactive
Cc1ccc(C)c(NC(=O)CSc2ncnc3nc(N4CCc5ccccc5C4)sc23)c1	inactive
O=C1NC(=NCCc2cccc(F)c2)S/C1=C\c1ccc2ncccc2c1	inactive
O=C(NCCC(O)c1cccc2ccccc12)Nc1ccccc1 (centres undefined)	inactive
O=C(Cc1ccccc1Cl)N1CCCC(c2nnc(-c3ccccc3F)s2)C1 (centres undefined)	inactive
CC(=O)Nc1nc2c(s1)CN(CC(=O)Nc1ccc(OC(F)(F)F)cc1)CC2	inactive
CCOCCn1c(-n2nc(C)cc2C)nc2c1c(=O)n(Cc1ccccc1F)c(=O)n2C	inactive

Structure (SMILES)	outcome
CCOC(=O)C1CCc2sc(NC(=O)CCc3c(C)nn(C)c3C)nc21 (centres undefined)	inactive
O=S(=O)(/C=C/c1ccccc1)NCc1ccc(C(O)c2cccs2)s1 (centres undefined)	inactive
COC(=O)c1ccccc1NC(=O)Cn1nc2nc(N3CCCC(C)C3)ccn2c1=O (centres undefined)	inactive
Cc1cccc(Cn2c(N3CCC(C(N)=O)CC3)nc3c2c(=O)[nH]c(=O)n3C)c1	inactive
CCCn1c(=O)c2cc(Cl)ccc2n2c(SCC(=O)Nc3ccc4c(c3)OCO4)nnc12	inactive
O=C(NCc1ccc2c(c1)OCO2)C1CCN(c2ncnc3c2sc2ncccc23)CC1	inactive
COc1ccc2c(=O)c3c(oc2c1)C(=O)N(CCCN(C)C)C3c1ccccc1 (centres undefined)	inactive
CC(=O)Nc1cccc(C#Cc2cncnc2Nc2ccc(OCc3cccc(F)c3)c(Cl)c2)n1	inactive
O=S(=O)(Cc1nc(-c2ccc(OCc3ccccc3)cc2)no1)c1ccccc1	inactive
O=C(NC1CCN(C(=O)c2cn(-c3ccc(Cl)cc3)nn2)CC1)C1CCCC1	inactive
COc1cccc(CSc2nc(C)c(CC(=O)Nc3cccc(Cl)c3C)c(=O)[nH]2)c1	inactive
COc1cc(-c2nc(CSc3nc4ccccc4c(=O)n3C)c(C)o2)cc(OC)c1OC	inactive
Cc1cn2c3c(=O)n(Cc4ccc(Br)cc4)c(=O)n(C)c3nc2n1CCCO	inactive
COc1ccc(S(=O)(=O)Nc2cccc(N3CCCCC3=O)c2)cc1	inactive
C#CCn1c(COc2ccccc2OC)nc2ccccc21	inactive
O=C(CCSc1ccccc1)NCCCn1ncccc1=O	inactive
CC(O)C(O)(C(=O)OCc1ccccc1NC(=O)CCC(=O)O)C(C)O (centres undefined)	inactive
O=C(Nc1cnoc1)c1ccc(OC(F)(F)F)cc1	inactive
Cc1nc(-c2noc(-c3cccnc3)n2)cn1CC(=O)N1CCc2ccccc21	inactive
O=C(Nc1cccc(F)c1)c1sccc1S(=O)(=O)N1CCN(c2ccccc2)CC1	inactive
